Our source for the survival values is PubChem BioAssay AID463173 (ICCB-Longwood Screening Facility, Harvard Medical School, 2010).

Screen size: about 52,000 compounds; about 4,300 (8.3%) were called active. The sample as a whole holds a higher share of actives than the screen did. Values without a mark were called inactive. Cut-off read from the data, not from the text of the source: active = survival mostly below about 52% (no sharp cut-off); inactive = mostly above about 56%.

This test relates to DeltatarO mutant. As to the kind of experiment: S. aureus survival, RN4220 and DeltatarO strains – OD600, teichoic acid synthesis inhibitors, primary screen (AID 463173). Particulars: S. aureus RN4220 wild type/DeltatarO growth, OD600, 18 h, active compounds read low, screened at 18.75 µg/mL (by protocol).
Consider `Cc1cccc(C(=O)Nc2sc3c(c2C(=O)N2CCCCC2)CCC(C)C3)c1` (stereo not drawn), for which the survival is -6% (active).

With `COc1cccc(NC(=O)N(Cc2nc3ccccc3c(=O)[nH]2)C2CCCCC2)c1`, the survival was 83%.

On to `COc1ccc(NC(=O)Cn2nnnc2-c2ccccc2F)c(C)c1`, for which the survival was 74%.

With `O=C(Nc1ccccc1C(F)(F)F)C1CCN(S(=O)(=O)c2ccccc2)CC1`, the survival is 49% (active).

Take `CCc1ccccc1NC(=O)Nc1ccc2c(c1)N(CC)C(=O)c1ccccc1S2`: the survival was 41% (active).

In the case of `CCOc1ccc(NC(=O)CC2C(=O)N(c3ccccc3)C(=O)N2CCc2ccc(OC)cc2)cc1` (stereo not drawn), the survival was 59%.

With `CCOC(=O)c1cc2c(=O)n3ccccc3nc2n(CC2CCCO2)c1=NC(=O)c1ccc(C)cc1` (stereo not drawn), the survival was 101%.

Turning to `CC(C)c1ccc(OC(=O)c2cc(-c3ccc(Cl)cc3)on2)cc1`, the survival is 98%.

For `Cc1cc(C)cc(OCC(=O)N(Cc2ccc(Cl)cc2)C2CCS(=O)(=O)C2)c1` (stereo not drawn), the survival was 59%.

In the case of `Cc1nc2cc(-c3ccccc3)nn2c(C)c1CCC(=O)NCCc1ccccc1`, the survival was 54%.

As for `Cc1ccc(NC(=O)C2CCCN(S(=O)(=O)c3cccc4cccnc34)C2)c(C)c1` (stereo not drawn), the survival was 78%.

As for `CC(=O)Nc1c(C)nn(-c2ccccc2)c1N1CCC(C(=O)Nc2ccc(C)cc2Cl)CC1`, the survival is 72%.

On to `O=C(NCCSCc1cccc(Cl)c1)C1CCN(S(=O)(=O)Cc2ccccc2)CC1`, for which the survival is 63%.

As to `COc1ccccc1CNC(=O)C1CCN(S(=O)(=O)c2c(C)noc2/C=C/c2cccs2)CC1`, the survival is 59%.

Take `CC(C)C(=O)Nc1nnc2n1CCS2`: the survival was 101%.

`Cc1ccc(C)c(CSC2=NC(C)(C)Nc3ccccc32)c1`: the survival is 80%.

For `Cc1ccc(NCc2nnc(SCC(=O)N(Cc3ccccc3)C(C)(C)C)o2)c(C)c1`, the survival was 94%.

Regarding `CC(C)Oc1ccc(C(=O)Nc2nnc3n2CCS3)cc1`, the survival was 124%.

Consider `COc1ccc(-c2nc(CSCC(=O)N3CCN(c4ccc(OC)cc4)CC3)c(C)o2)cc1`, for which the survival is 77%.

Regarding `Cc1nc(-c2ccc(C)c(N3CCN(C(=O)Nc4cccc(Cl)c4C)CC3)c2)no1`, the survival is 88%.

For `CCN(C(=O)CSc1nc2ccccc2[nH]1)c1ccccc1`, the survival was 85%.

For `Cc1ccc(NC(=O)c2c3c(nc4ccccc24)C(=O)N(C2CCCCC2)C3)cc1F`, the survival is 102%.

With `CCOC(=O)c1ccc(NC(=O)C2CC(=O)NC(=Nc3ccc(C)c(C)c3)S2)cc1` (stereo not drawn), the survival is 47% (active).

Regarding `CC(C)(C)C1CCc2c(sc(NC(=O)c3ccccc3F)c2C(=O)NCc2ccco2)C1` (stereo not drawn), the survival was 61%.

As to `Cc1ccc2c(c1)c(=O)c(C(=O)c1ccc3c(c1)OCO3)cn2Cc1ccc(Cl)cc1`, the survival was 46% (active).

`Cn1nc(-c2ccccc2F)c2cc(C(=O)NCc3cccc(Cl)c3)sc21`: the survival was 41% (active).

`COc1ccc(/C=C\c2onc(C)c2S(=O)(=O)N2CCC(C(=O)Nc3cccc(C)c3C)CC2)cc1`: the survival is 68%.

In the case of `COc1ccc(C2CC(=O)c3cnc4c(-c5ccccc5)c(C)nn4c3C2)c(OC)c1` (stereo not drawn), the survival is 82%.

Consider `COc1ccc(-c2cc(NCc3ccc(F)cc3)n3cnnc3n2)cc1`, for which the survival was 61%.

As for `Cc1ccc(S(=O)(=O)CC(=O)Nc2nc3c(C)cc(C)cc3s2)cc1`, the survival was 96%.

As to `Fc1ccc(-n2ncc3c(Nc4ccc5c(c4)OCCO5)ncnc32)cc1`, the survival was 97%.

As for `Cc1ccc(CNC(=O)Cc2c(C)c3c(cc(C)c4c(C)coc43)oc2=O)cc1`, the survival is 100%.

Consider `COC(=O)c1ccccc1NC(=O)CSc1nc2ccsc2c(=O)n1CCC(C)C`, for which the survival was 88%.

Consider `COc1cc(/C=C/c2nc(C#N)c(NC(C)c3ccccc3)o2)cc(OC)c1OC` (stereo not drawn), for which the survival was 40% (active).

Turning to `CCOc1ccccc1NC(=O)Cn1c(=O)ccc2cc(S(=O)(=O)N3CCCC3)ccc21`, the survival is 0% (active).

Turning to `CC1CCN(S(=O)(=O)c2ccc3c(c2)N(CC(=O)NCCN(C)C)C(=O)CS3)CC1`, the survival is 108%.

Turning to `CCC(=O)Nc1ccc(C)cc1-c1nc2ccccc2n(CC(=O)c2ccc(C)cc2)c1=O`, the survival is 68%.

In the case of `Cc1cccc(NC(=O)NCCn2c(=O)oc3ccc(C)cc32)c1`, the survival was 71%.

Turning to `CCCc1cc(C(=O)Nc2c(C)nn(Cc3ccc(C)cc3)c2C)no1`, the survival was 73%.

Consider `Cc1cccc(N2CCN(C3(c4ccccc4)C(=O)c4ccccc4C3=O)CC2)c1C`, for which the survival was 79%.

As for `C=CCn1c(=O)[nH]c2c1c(=O)n(C)c(=O)n2C`, the survival was 80%.

For `COc1ccc2c(Sc3ccc(Cl)cc3)c(C(=O)N3CCCCC3)[nH]c2c1`, the survival was 40% (active).

`CCc1c(C)sc(NC(=O)c2cc(-c3cccc(Cl)c3)on2)c1C#N`: the survival is 69%.

In the case of `Cc1cc(C)c(-c2n[nH]c3c2C(c2ccccc2F)N(Cc2ccco2)C3=O)c(O)c1` (stereo not drawn), the survival was 2% (active).

On to `CC(NC(=O)c1ccc2c(c1)N(Cc1ccc(Cl)cc1)C(=O)c1ccccc1S2(=O)=O)c1ccccc1` (stereo not drawn), for which the survival was 90%.

Regarding `COc1ccc(NC(=O)CSc2nc(-c3ccco3)cc(C(F)(F)F)n2)cc1`, the survival was 86%.

Consider `CCOc1ccc(NC2=NCCC(=O)N2Cc2cccs2)cc1`, for which the survival is 83%.

As for `Cc1ccc(-c2cc(NC(=O)C(C)Oc3ccc(C)c(C)c3)on2)cc1` (stereo not drawn), the survival is 93%.

Turning to `O=C(Cn1c(=O)n(-c2cccc(Cl)c2)c(=O)c2sc3ccccc3c21)NC1CCCCC1`, the survival is 127%.

`O=C(Cn1cc(SCc2ccccc2F)c2ccccc21)N1CCCCC1`: the survival was 82%.

In the case of `CCn1c(C(=O)NCCc2ccc(OC)c(OC)c2)cc2sc(Cl)cc21`, the survival was 32% (active).

Regarding `CCOCCCNC(=O)c1c[nH]c2ccc(S(=O)(=O)Nc3cccc(Cl)c3C)cc2c1=O`, the survival is 93%.

Take `Cc1ccc(CNC(=O)C2CCN(c3nc4ccccc4n(C)c3=O)CC2)cc1`: the survival is 87%.

As to `O=C(Nc1ccccc1F)c1nc(SCc2ccccc2F)ncc1Cl`, the survival is 73%.

Regarding `O=C(Nc1nnc(S(=O)(=O)N2CCCCC2)s1)c1ccccc1Br`, the survival is 61%.

Regarding `CC(=O)Nc1ccc(-c2cc(C(=O)O)c3c(-c4ccccc4)[nH]nc3n2)cc1`, the survival was 56%.

For the compound `CCc1cnc2c(c1SCC(=O)NCc1ccc(C)cc1)c(=O)n(C)c(=O)n2C`, the survival was 70%.

With `O=C(CSc1nc2ccccc2nc1Cc1ccccc1F)Nc1cccc(C(F)(F)F)c1`, the survival was 35% (active).
